Rows were chosen to be rich in hits. Some 3.8% of all compounds tested hit in one or more screens of this group.
NALP3 yeast inh: NALP3 inhibition in yeast | Yeast reconstituted NLRP3/ASC/caspase-1, beta-gal luminescence, 24 h | 0.39% of 330,000 active | inhibition, % at 10 µM;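 active = inhibition of 50% or more; inactive = inhibition below 50%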;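 note: plate controls were induced DMSO wells for no effect and uninduced yeast grown without galactose for full effect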
Yeast superoxide: yeast age-related superoxide inhibition as caloric restriction mimetic. S. cerevisiae aged cells, superoxide DHE fluorescence; hits give low values. superoxide response (% of plate mean), % at 10 µM. AID 2690. 0.18% of 330,000 active;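 active = superoxide response under a set limit, about three screen SD below normal, cut at about 65% in these data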;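 note: yeast aged for seven days with compound at 30 °C before DHE staining; 100% = average MFI of all compound-treated wells on the plate with controls excluded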
TIM10 inh: TIM10 yeast growth inhibition | S. cerevisiae TIM10 strain growth, BacTiter-Glo luminescence, 24 h | inhibition, % at 10 µM | 1.4% of 330,000 active | AID 463195;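 active = inhibition of 40% or more at the single tested concentration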;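 note: wild-type TIM10 isogenic control strain grown at permissive 25 °C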
tim10-1 inh: inhibits growth of tim10-1 mutant yeast | S. cerevisiae tim10-1 ts strain growth, BacTiter-Glo, 24 h | inhibition, % at 20 µM | 2.2% of 330,000 active | AID 463190;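 active = inhibition of at least 40%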;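 note: mutant grown at 25 °C; 0% = DMSO wells with yeast and 100% = wells holding no yeast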
tim23-1 inh: growth inhibitors of tim23-1 mutant yeast | S. cerevisiae tim23-1 growth, BacTiter-Glo luminescence, 24 h | inhibition, % at 20 µM | 1.3% of 330,000 active | AID 463212;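 active = growth inhibition of the mutant yeast at or above 50%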;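 note: temperature-sensitive mutant grown at 25 °C; plate controls were DMSO-treated mutant yeast for no effect and medium wells lacking yeast for full effect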
tim10-1 conf: tim10-1 yeast growth inhibition, confirmed. shares compounds with tim10-1 inh. S. cerevisiae tim10-1 ts strain growth, BacTiter-Glo, 24 h. inhibition, % at 20 µM. 56% of 7,400 active;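 active = inhibition of yeast growth at or above a set limit in either of two repeat tests at 20 µM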;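 note: tim10-1 mutant grown at permissive 25 °C to find synthetic lethal compounds; 0% = DMSO yeast wells and 100% = medium wells without yeast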
tim10 confirm: TIM10 yeast growth inhibition, confirmed. S. cerevisiae tim10 strain growth, BacTiter-Glo luminescence, 24 h. 63% of 4,600 active. inhibition, % at 10 µM. AID 463215. shares compounds with TIM10 inh;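 active = inhibition of yeast growth at or above a set limit in either of two replicates at 10 µM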;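 note: this counterscreen used the strain with wild-type TIM10; 0% = yeast with DMSO and 100% = medium wells lacking yeast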
tim23-1 confirm: confirmation of tim23-1 mutant yeast growth inhibitors. S. cerevisiae tim23-1 growth, BacTiter-Glo luminescence, 24 h. 83% of 4,400 active. shares compounds with tim23-1 inh. inhibition, % at 20 µM;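 active = inhibition above about 39% in either of two replicate wells at 20 µM, limit read from the data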;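 note: temperature-sensitive tim23-1 mutant grown at 25 °C; 0% = DMSO wells with yeast and 100% = medium wells without yeast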
* hit, by the source's call; . = not tested or not shown.

SMILES	NALP3 yeast inh	Yeast superoxide	TIM10 inh	tim10-1 inh	tim23-1 inh	tim10-1 conf	tim10 confirm	tim23-1 confirm
CCCN(CC1CC1)C(=S)NC(=O)c1cc(Br)ccc1Cl	20	.	52*	60*	57*	37*	51*	52*
C[C@@H]1CC=C[C@@H]2[C@H]1C(=O)N(Cc1ccccc1)[C@H]2c1cccc(Br)c1	.	90	7	26	44	.	.	.
COc1ccc(NS(=O)(=O)c2ccc(N3C(=O)CCC3=O)cc2)cc1	4	107	-9	10	-4	.	.	.
CC(C)(C)n1cnc2cc(NCc3cccs3)ccc21	4	97	4	8	-1	.	.	.
OCC(O)/C=N/Nc1nc(Nc2ccccc2)nc(Nc2ccccc2)n1 (configuration not stated)	29	104	46*	50*	54*	28	45*	48*
COc1ccccc1C(=O)NC1CC(C)(C)NC(C)(C)C1	5	97	4	1	10	.	.	.
CSc1ccc(OCC(=O)Nc2ccc(N3CCOCC3)c(Cl)c2)cc1	32	.	3	-1	-5	.	.	.
CC(C)(C)N(Cc1ccccc1)C(=O)COC(=O)c1ccc([N+](=O)[O-])o1	24	114	27	45*	53*	31	.	46*
Cc1ccc(Nc2ccc([N+](=O)[O-])nc2[N+](=O)[O-])cc1	18	110	42*	42*	53*	27	25	43*
O=C(N/N=C/c1ccc([N+](=O)[O-])o1)c1cn2ccc3ccccc3c2n1	12	110	60*	59*	74*	72*	78*	22
Cc1cccc(N2CCN(c3nc4ccccc4n4cnnc34)CC2)c1C	17	108	53*	70*	64*	17	42*	72*
COc1ccc(CC(=O)Nc2cc(Cl)ccc2C(=O)O)cc1	17	125	6	-2	11	.	.	.
COc1ccccc1-c1ccc(NC2CCCCC2)nn1	17	89	29	43*	52*	38*	.	41*
Cn1c(=O)n(C)c2cc([N+](=O)[O-])c(N3CCN(S(=O)(=O)c4ccc5ccccc5c4)CC3)cc21	17	110	18	21	26	.	.	.
CCCCOC(=O)n1c(=O)oc2cc(S(=O)(=O)N3CCCCC3)ccc21	17	93	43*	40*	52*	39*	23	55*
O=[N+]([O-])c1ccc(CN2CCOCCOCCOCC2)cc1	9	98	-1	-10	4	.	.	.
Oc1ccc(C2Nc3cccc4cccc(c34)N2)c(O)c1	19	100	41*	42*	29	44*	38*	.
O=C(Cn1nc(Cl)nc1Cl)c1cc2ccccc2oc1=O	-29	107	57*	59*	72*	53*	44*	69*
CCOC(=O)c1c(NC(=O)Cn2cnc([N+](=O)[O-])n2)sc2c1CCC(C)C2 (configuration not stated)	11	106	32	17	-26	.	.	.
COc1ccccc1OCC(=O)N(Cc1nc(-c2ccccc2)no1)C1CCCCC1	33	102	27	42*	52*	31*	.	51*
COc1ccc(C(=O)Nc2ccc(OCc3ccccc3)cc2)cc1[N+](=O)[O-]	12	93	1	4	2	.	.	.
Cc1c(Cl)cccc1NC(=S)N1CCOCC1	11	117	-1	-4	7	.	.	.
O=C(CSCc1ccccc1)N=Nc1c(O)[nH]c2ccccc12	11	111	31	33	28	.	.	.
CCOc1ccc(C(CCc2ccccc2)NC(=O)c2ccccc2)cc1OCC (configuration not stated)	-12	108	-13	-3	4	.	.	.
COc1ccc2cc(C(=O)NCc3ccco3)c(=O)oc2c1	14	94	4	14	-3	.	.	.
SMILES	NALP3 yeast inh	Yeast superoxide	TIM10 inh	tim10-1 inh	tim23-1 inh	tim10-1 conf	tim10 confirm	tim23-1 confirm
Cc1cccc(-n2c(-c3ccc(Br)o3)n[nH]c2=S)c1	12	94	25	18	19	.	.	.
CC1=C(C#N)c2nc(N)c(C#N)c(C)c2/C1=C\c1ccc(C)cc1	21	116	82*	73*	56*	90*	1	68*
CS(=O)(=O)c1ccc2nc(NC(=O)c3cccs3)sc2c1	-2	97	31	44*	60*	41*	.	54*
Cc1ccc(S(=O)(=O)CC(=O)Nc2nccs2)cc1	17	102	-5	10	13	.	.	.
Cc1ccc(N=C(NOC(=O)c2ccccc2)c2nonc2N)c(C)c1	12	90	49*	46*	57*	49*	40*	41*
CCC(C(=O)NCC1CCCO1)N(Cc1ccccc1)C(=O)CNS(=O)(=O)c1ccccc1 (configuration not stated)	4	101	14	-14	6	.	.	.
O=Cc1ccc(Sc2nnc(-c3ccccc3)o2)c([N+](=O)[O-])c1	23	100	42*	48*	55*	35*	18	58*
O=C(CSCc1cccc(Br)c1)N=Nc1c(O)[nH]c2ccccc12	11	139	34	45*	53*	20	.	59*
O=C(/C=C/c1c(Cl)cccc1Cl)n1cccn1	17	97	41*	56*	60*	57*	55*	85*
CC(C)c1ccc(N(C(=O)CNC(=O)c2ccco2)C(C(=O)NC2CCCC2)c2cccnc2)cc1 (configuration not stated)	8	123	10	-13	6	.	.	.
Cc1ccc(S(=O)(=O)CC(=O)c2cc3cccc(C)c3oc2=O)cc1	5	106	1	42*	53*	-23	.	32
CCCN(c1nc(C)cc(OC)n1)S(=O)(=O)c1ccccc1	-8	97	34	44*	51*	18	.	40*
CCCCc1ccc(/C=C(\C#N)C(N)=S)s1	34	.	53*	56*	71*	55*	60*	58*
CC(C)c1ccc(C(=O)NN2CCOCC2)cc1	12	99	-1	-19	-6	.	.	.
N#CC(C#N)=Cc1cc2ccccc2nc1N1CCCCC1	13	109	41*	53*	78*	42*	13	71*
COc1ccc(NC(=O)c2cccc(OC(F)F)c2)cc1Cl	1	122	38	37	39	.	.	.
CN1/C(=C/C2CC(=O)N(c3ccc([N+](=O)[O-])cc3)C2=O)C(C)(C)c2ccccc21 (configuration not stated)	0	120	51*	66*	51*	62*	42*	66*

Source: PubChem BioAssay (several laboratories)
